Only some compounds are listed: those with a hit (about 1.1% of all), similar ones and a draw of the others.
NR2F2 inh: NR2F2 (human) inhibition, primary screen; hit rate 0.7% among 370,000; HEK293T NGFI-A luciferase reporter, luminescence; AID 686940; inhibition, % at 8.6 µM;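 active = inhibition above a per-plate cutoff, mean inhibition of test wells between control levels plus 3 SD, cut at about 38% in these data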;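 note: cells cotransfected with COUP-TFII expression vector driving the NGFI-A reporter; 0% = median of COUP-TF2 test wells and 100% = reporter-only cells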
NR5A2 inv ag: suppresses constitutive activity of human LRH-1; hit rate 0.13% among 360,000; HEK293T StAR-luciferase reporter, LRH-1 transfected, 24 h; AID 602396; inhibition, % at 3.6 µM;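 active = inhibition above the mean inhibition of all tested compounds plus 3 SD, cut at about 73% in these data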;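 note: 0% = DMSO wells and 100% = reporter-only cells lacking LRH-1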
SRC2 inh: inhibits human steroid receptor coactivator 2; HEK293 GAL4-SRC2 luciferase reporter, luminescence; inhibition, % at 9 µM; hit rate 0.17% among 370,000; AID 651957;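 active = inhibition above the mean inhibition of all tested compounds plus 3 SD, set per campaign, cut at about 52% in these data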;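 note: 0% = DMSO treated cells and 100% = cells given Gossypol at 36 µM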
NCOA3 inh: inhibits human SRC3 coactivator; Q9Y6Q9; AID 588352; hit rate 0.17% among 360,000; inhibition, % at 3.6 µM; HEK293 GAL4-SRC3 luciferase reporter, luminescence;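 active = inhibition above a per-campaign cutoff, the mean of all compounds plus 3 SD, cut at about 60% in these data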;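 note: 0% = DMSO-treated cells and 100% = gossypol-treated cells at 36 µM; higher means less SRC3-driven luciferase light from the GAL4 reporter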
GalR3 antagonist: antagonists of human GalR3; O60755; HEK293 GalR3-CNG cAMP membrane potential fluorescence; galR3 body fused to GalR1 C-terminus; inhibition, % at 3 µM; hit rate 0.44% among 360,000; AID 651719;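 active = inhibition above the screen-wide average plus 3 SD, cut at about 13% in these data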;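 note: forskolin and galanin both at EC90 stimulate the cells; cAMP rise reported by CNG channel membrane potential dye signal; 0% = forskolin plus galanin with DMSO and 100% = forskolin alone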
NCOA1 inh: human NCOA1 inhibition | HEK293 GAL4-SRC1 luciferase reporter, luminescence | inhibition, % at 3.6 µM | hit rate 0.12% among 360,000 | AID 588354;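 active = inhibition above the campaign mean plus 3 SD, with each screening campaign given its own cutoff, cut at about 60% in these data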;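 note: 0% = DMSO treated cells and 100% = gossypol at 36 µM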
GalR3 antag conf: confirmation of human galanin receptor 3 antagonists; AID 652245; HEK293 GalR3 CNG cAMP biosensor, membrane potential fluorescence; galR3 fused to GalR1 carboxy tail; challenged with forskolin and galanin at EC90; shares compounds with GalR3 antagonist; hit rate 59% among 1,600; inhibition, % at 3 µM;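 active = inhibition above the primary screen's cutoff, the mean inhibition of all screened compounds plus 3 SD, cut at about 13% in these data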;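 note: 0% = forskolin plus galanin and 100% = forskolin alone with DMSO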
HEK-CNG parental: acts as nonspecific agonist in parental HEK-CNG cells. shares compounds with GalR3 antagonist. HEK293-CNG parental cells, cAMP membrane potential fluorescence; normalised: DMSO wells 0%, forskolin wells 100%. activation, % at 3 µM. hit rate 10% among 1,600; in the data active = activation above about 1.3%
Gal4-VP16 ctr: counter-screen for COUP-TFII antagonists: inhibitors of VP16. shares compounds with NR2F2 inh. HEK293 Gal4-VP16 luciferase reporter, luminescence. inhibition, % at 8.5 µM. hit rate 25% among 2,500. AID 687007; in the data active = inhibition above about 13%
NR2F2 inh conf: COUP-TFII (NR2F2) inhibition, confirmation assay. shares compounds with NR2F2 inh. inhibition, % at 8.5 µM. HEK293 NGFI-A luciferase reporter, luminescence. hit rate 45% among 2,500;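 active = mean inhibition over three repeats above a set limit taken from the earlier primary screen, cut at about 38% in these data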;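 note: 100% = cells given the luciferase reporter alone without the COUP-TF2 vector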
* = called active by the depositor; · = not tested or not shown.

SMILES	NR2F2 inh	NR5A2 inv ag	SRC2 inh	NCOA3 inh	GalR3 antagonist	NCOA1 inh	GalR3 antag conf	HEK-CNG parental	Gal4-VP16 ctr	NR2F2 inh conf
CCn1c(C)c(C(=O)O)c2cc(OC)ccc21	1	-12	-3	-4	13*	-11	5	0	·	·
NC(=S)c1cn(C2OC(CO)C(O)C2O)c2ncnc(N)c12 (stereo not drawn)	68*	94*	71*	88*	51*	89*	83*	0	53*	68*
CCOc1cc2c(cc1OCC)-n1cccc1C(c1cc(OC)ccc1F)NC2 (stereo not drawn)	7	4	10	1	-7	8	·	·	·	·
CCOc1ccc(-n2c(-c3ccoc3)nc3ccccc3c2=O)cc1	6	3	7	11	-6	13	·	·	·	·
CC(C)(C)n1c(O)c(C=Nc2ccc3c(c2)CCC3)c(=O)[nH]c1=O	13	-3	9	12	-4	8	·	·	·	·
O=C1NC2C(=CC(O)C(O)C2O)c2cc3c(c(O)c21)OCO3 (stereo not drawn)	91*	97*	68*	94*	-4	96*	·	·	25*	84*
CC1(C)C(C(=O)N2CCN(C(=O)c3ccccc3)CC2)C1(C)C	2	-6	-22	-20	-8	8	·	·	·	·
CCNCC(O)c1cccc(O)c1 (stereo not drawn)	-42	-7	-25	-26	54*	-23	68*	1	·	·
Cc1c(C(=O)N2CCC3(CC2)OCCO3)sc2ncnc(N(C)c3ccccc3)c12	-10	25	18	9	1	12	·	·	·	·
C[C@]12CCC(=O)C=C1C=CC1C2CC[C@]2(C)C(=O)CCC12 (stereo partly drawn)	0	6	-4	-17	-3	5	·	·	·	·
CC1OC(OC2C(O)CC(OC3C(O)CC(OC4CCC5(C)C(CCC6C5CCC5(C)C(C7=CC(=O)OC7)C(O)CC65O)C4)OC3C)OC2C)CC(O)C1O (stereo not drawn)	21	35	9	49	0	35	·	·	·	·
CCc1ccc(CN2CCN(Cc3ccc(SC)cc3)CC2)cc1	28	9	32	19	50*	8	60*	1.4*	·	·
COC(=O)C12OCC34C(CC5C(C)=C(O)C(=O)CC5(C)C3C(O)C1O)OC(=O)C(OC(=O)/C=C(\C)C(C)C)C24 (stereo not drawn)	94*	98*	74*	94*	-1	96*	·	·	20*	88*
O=C(CCNC(=O)N1C[C@H]2C[C@@H](C1)c1cccc(=O)n1C2)Nc1cccc(Cl)c1	-26	-12	-13	8	-6	-2	·	·	·	·
CCOC(=O)[C@]12Cc3ccc(C)cc3[C@H]1N(C1CCCCC1)C(=O)c1cc(OC)ccc12	52*	62	-2	·	16*	·	45*	2.3*	23*	35
CC12CCC3C(CCC4(O)CC(O)CCC34C=O)C1(O)CCC2C1=CC(=O)OC1 (stereo not drawn)	71*	96*	37	65*	18*	65*	47*	4.2*	24*	64*
CC(=O)c1cn(Cc2ccccc2F)c2ccccc12	54*	38	-2	25	-11	35	·	·	10	48*
COc1ccccc1N	1	·	-12	·	-3	·	·	·	·	·
CCN(CC)C1=NC(=[N+](CC)CC)c2ccccc21	45*	55	31	27	-4	40	·	·	12	52*
CC(C)(C)c1cc(C=C(C#N)C#N)cc(C(C)(C)C)c1O	2	76*	-3	81*	27*	61	18*	15*	·	·
CC12CCC3C(CCC4(O)CC(O)CCC34C=NO)C1(O)CCC2C1=COC(=O)C1 (stereo not drawn)	81*	99*	42	89*	23*	87*	·	·	43*	69*
CCOC(=O)[C@@H]1[C@H]2COc3ccc(Br)cc3[C@H]2N2C(=O)N(c3cccc(C)c3)C(=O)[C@]12C	3	3	3	8	-7	4	·	·	·	·
N=C1c2ccccc2CN1NC(=O)c1ccco1	-48	5	-31	1	13*	-32	2	0	·	·
CCNC(=S)N1CCn2cccc2C1c1cccnc1 (stereo not drawn)	-9	-4	-20	17	0	15	·	·	·	·
COc1cc2c(cc1OC)[C@@H]1C(=O)c3ccc4c(c3O[C@@H]1CO2)C[C@H](C(C)C)O4	67*	45	24	20	98*	10	116*	0	3	63*
SMILES	NR2F2 inh	NR5A2 inv ag	SRC2 inh	NCOA3 inh	GalR3 antagonist	NCOA1 inh	GalR3 antag conf	HEK-CNG parental	Gal4-VP16 ctr	NR2F2 inh conf
CCC(=NCCc1c[nH]c2ccccc12)c1c(O)n(C)c(=O)n(C)c1=O	47*	18	12	10	76*	14	37*	6.7*	-1	20
COc1cc2c(cc1OC)C1C(=O)c3ccc4c(c3OC1CO2)CC(C(C)C)O4 (stereo not drawn)	73*	45	24	20	96*	31	108*	0	-1	69*
O=C(N/N=C/c1c(O)n(Cc2ccccc2)c(=O)[nH]c1=O)c1ccccc1O	4	-2	-33	-8	0	-30	·	·	·	·
CC(=O)NCCc1c[nH]c2ccccc12	-2	-1	-1	0	-3	-14	·	·	·	·
Cc1nn(CC(C)C)c(Cl)c1C(=O)NC1CCCCC1	-14	0	-40	-14	-3	-6	·	·	·	·
O=C(NCCO)c1nsnc1NCCCl	-3	6	2	3	·	6	28*	0	·	·
COc1cc2c(cc1OC)[C@H]1C(=O)c3ccc4c(c3O[C@H]1CO2)C[C@@H](C(C)(C)O)O4	6	10	11	-5	-9	3	·	·	·	·
